Measured values published in the supplement of paper PMC11732987, “Enantioselective OTUD7B fragment discovery through chemoproteomics screening and high-throughput optimisation” (Communications Chemistry, 2025).

Legend:
Assay in all cases: log2 ratio of Biotin-Ahx-Ub-VS probe labelling (fragment/DMSO); higher = less target engagement (more negative = stronger competition), active = hit call of the paper (q ≤ 0.05, log2 ratio ≤ -1)
Details in all cases: compound concentration: 200 uM; treatment time: 3 h
[1] = biological target: T1, USP19 (UniProt O94966)
T1 sequence (whole entry): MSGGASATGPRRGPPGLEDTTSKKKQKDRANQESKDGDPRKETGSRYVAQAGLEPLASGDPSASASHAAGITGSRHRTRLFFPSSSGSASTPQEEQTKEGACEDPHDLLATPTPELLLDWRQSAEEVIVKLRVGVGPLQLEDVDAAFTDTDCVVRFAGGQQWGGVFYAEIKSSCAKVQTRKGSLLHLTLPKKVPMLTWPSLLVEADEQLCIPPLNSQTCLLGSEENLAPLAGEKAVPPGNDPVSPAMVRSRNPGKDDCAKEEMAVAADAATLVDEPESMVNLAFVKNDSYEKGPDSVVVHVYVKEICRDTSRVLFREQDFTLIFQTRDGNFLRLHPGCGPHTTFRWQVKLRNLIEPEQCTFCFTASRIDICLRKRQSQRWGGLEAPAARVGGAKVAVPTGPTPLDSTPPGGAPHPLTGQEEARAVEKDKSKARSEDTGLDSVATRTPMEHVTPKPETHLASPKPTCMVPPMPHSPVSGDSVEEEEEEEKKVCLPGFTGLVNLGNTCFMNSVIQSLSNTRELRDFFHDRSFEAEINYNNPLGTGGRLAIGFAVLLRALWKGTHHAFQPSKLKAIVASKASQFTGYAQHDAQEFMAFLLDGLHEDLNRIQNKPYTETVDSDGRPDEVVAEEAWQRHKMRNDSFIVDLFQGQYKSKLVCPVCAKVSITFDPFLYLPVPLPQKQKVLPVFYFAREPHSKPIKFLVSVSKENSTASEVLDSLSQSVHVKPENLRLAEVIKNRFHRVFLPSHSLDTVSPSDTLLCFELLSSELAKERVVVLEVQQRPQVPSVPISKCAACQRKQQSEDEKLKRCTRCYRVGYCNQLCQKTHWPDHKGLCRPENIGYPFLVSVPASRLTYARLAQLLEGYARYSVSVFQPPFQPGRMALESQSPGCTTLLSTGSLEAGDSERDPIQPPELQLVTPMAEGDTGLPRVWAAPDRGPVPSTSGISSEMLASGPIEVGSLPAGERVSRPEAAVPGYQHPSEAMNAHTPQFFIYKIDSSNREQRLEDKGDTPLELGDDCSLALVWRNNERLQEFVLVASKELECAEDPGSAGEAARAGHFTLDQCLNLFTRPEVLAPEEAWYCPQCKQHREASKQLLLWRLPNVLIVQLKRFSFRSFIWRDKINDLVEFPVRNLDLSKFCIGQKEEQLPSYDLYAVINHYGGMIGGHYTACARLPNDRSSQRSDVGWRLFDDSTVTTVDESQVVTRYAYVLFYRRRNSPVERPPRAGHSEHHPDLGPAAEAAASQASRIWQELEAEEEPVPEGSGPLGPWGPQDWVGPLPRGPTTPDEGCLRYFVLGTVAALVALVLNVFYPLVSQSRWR
Procedure, shortened: (§1)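 Average log2 ratios of fragment over vehicle were obtained by unpaired t-test from global-median-normalised Spectronaut label-free quantities. Proteins with ≥2 unique peptides were included. HEK293T lysate (495 µg per sample) was treated in triplicate with fragment at 200 µM or vehicle for 3 h, then with Biotin-Ahx-Ub-VS at 0.5 µM final for 1 h, and labelled DUBs were NeutrAvidin-enriched and run by diaPASEF LC-MS/MS.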

[2] = biological target: T2, USP22 (UniProt Q9UPT9)
T2 sequence (whole entry): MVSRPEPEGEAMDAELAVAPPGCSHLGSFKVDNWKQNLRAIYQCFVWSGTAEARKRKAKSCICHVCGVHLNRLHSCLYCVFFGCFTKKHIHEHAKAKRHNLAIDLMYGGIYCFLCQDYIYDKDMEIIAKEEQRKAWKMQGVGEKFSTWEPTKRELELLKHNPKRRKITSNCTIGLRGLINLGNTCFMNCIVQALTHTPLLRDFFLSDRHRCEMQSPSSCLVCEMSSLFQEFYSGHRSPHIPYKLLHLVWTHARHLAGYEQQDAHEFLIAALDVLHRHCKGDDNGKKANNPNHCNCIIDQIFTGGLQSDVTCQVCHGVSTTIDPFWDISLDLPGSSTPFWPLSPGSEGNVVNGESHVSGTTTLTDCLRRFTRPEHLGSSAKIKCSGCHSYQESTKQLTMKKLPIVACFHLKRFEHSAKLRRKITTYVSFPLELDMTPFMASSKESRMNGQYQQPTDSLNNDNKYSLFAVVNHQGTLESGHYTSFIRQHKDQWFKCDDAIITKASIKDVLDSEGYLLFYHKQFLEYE
Procedure, shortened: as §1

[3] = biological target: USP24 (UniProt Q9UPU5)
Procedure, shortened: as §1

[4] = biological target: T3, USP25 (UniProt Q9UHP3)
T3 sequence (whole entry): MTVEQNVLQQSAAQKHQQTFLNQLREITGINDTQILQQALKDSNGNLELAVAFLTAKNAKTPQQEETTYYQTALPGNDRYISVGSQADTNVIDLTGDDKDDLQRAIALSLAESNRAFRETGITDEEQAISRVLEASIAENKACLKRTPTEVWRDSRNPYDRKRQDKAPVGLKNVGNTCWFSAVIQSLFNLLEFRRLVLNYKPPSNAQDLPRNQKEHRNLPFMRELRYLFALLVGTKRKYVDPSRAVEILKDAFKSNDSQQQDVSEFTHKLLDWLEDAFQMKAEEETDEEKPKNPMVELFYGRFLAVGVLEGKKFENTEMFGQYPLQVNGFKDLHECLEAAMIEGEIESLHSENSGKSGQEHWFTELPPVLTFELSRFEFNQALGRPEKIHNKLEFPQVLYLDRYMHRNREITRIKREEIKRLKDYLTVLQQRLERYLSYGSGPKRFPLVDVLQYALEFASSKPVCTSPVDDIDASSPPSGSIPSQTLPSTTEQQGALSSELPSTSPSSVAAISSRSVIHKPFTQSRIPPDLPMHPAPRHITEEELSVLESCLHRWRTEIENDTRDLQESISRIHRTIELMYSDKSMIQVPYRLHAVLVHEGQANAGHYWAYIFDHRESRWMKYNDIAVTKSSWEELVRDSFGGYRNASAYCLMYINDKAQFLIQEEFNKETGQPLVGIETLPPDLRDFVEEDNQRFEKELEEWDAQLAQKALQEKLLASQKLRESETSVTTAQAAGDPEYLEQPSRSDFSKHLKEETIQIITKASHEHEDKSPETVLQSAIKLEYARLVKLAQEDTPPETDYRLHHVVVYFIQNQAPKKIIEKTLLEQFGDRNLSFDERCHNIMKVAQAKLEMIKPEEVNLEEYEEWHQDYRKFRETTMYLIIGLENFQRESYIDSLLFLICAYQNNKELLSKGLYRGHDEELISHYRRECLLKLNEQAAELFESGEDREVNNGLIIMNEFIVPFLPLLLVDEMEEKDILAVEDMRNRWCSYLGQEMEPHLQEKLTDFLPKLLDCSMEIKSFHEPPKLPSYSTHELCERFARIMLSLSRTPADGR
Procedure, shortened: as §1

[5] = biological target: T4, USP28 (UniProt Q96RU2)
T4 sequence (whole entry): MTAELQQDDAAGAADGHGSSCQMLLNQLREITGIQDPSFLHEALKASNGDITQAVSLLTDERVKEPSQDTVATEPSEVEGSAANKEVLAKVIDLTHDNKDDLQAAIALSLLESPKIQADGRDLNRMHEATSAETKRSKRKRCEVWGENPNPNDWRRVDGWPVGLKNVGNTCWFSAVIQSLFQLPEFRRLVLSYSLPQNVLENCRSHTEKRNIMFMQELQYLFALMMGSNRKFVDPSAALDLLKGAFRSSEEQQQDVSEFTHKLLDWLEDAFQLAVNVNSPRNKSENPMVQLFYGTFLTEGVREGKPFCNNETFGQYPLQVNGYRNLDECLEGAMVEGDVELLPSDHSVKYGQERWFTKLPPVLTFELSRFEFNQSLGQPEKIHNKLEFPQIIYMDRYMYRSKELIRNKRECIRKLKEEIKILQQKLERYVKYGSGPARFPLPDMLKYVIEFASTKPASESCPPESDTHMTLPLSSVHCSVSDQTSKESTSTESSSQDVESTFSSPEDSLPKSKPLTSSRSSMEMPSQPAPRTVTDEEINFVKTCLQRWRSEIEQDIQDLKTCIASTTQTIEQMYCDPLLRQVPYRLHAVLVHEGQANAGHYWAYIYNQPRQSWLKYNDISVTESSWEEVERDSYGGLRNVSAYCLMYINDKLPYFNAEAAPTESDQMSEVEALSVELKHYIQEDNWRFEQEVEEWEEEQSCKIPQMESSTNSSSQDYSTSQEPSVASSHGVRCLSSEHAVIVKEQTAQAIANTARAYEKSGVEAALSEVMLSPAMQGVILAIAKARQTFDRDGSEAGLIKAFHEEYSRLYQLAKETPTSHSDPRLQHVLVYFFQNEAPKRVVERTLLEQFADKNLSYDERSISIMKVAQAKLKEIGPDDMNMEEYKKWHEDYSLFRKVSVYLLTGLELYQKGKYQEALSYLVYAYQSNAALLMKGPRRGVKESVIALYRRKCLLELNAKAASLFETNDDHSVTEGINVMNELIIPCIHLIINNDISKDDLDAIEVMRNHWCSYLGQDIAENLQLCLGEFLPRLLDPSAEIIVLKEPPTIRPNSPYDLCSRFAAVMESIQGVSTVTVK
Procedure, shortened: as §1

Measured: log2 ratio of Biotin-Ahx-Ub-VS probe labelling

Sequence of USP24 (Q9UPU5 whole entry): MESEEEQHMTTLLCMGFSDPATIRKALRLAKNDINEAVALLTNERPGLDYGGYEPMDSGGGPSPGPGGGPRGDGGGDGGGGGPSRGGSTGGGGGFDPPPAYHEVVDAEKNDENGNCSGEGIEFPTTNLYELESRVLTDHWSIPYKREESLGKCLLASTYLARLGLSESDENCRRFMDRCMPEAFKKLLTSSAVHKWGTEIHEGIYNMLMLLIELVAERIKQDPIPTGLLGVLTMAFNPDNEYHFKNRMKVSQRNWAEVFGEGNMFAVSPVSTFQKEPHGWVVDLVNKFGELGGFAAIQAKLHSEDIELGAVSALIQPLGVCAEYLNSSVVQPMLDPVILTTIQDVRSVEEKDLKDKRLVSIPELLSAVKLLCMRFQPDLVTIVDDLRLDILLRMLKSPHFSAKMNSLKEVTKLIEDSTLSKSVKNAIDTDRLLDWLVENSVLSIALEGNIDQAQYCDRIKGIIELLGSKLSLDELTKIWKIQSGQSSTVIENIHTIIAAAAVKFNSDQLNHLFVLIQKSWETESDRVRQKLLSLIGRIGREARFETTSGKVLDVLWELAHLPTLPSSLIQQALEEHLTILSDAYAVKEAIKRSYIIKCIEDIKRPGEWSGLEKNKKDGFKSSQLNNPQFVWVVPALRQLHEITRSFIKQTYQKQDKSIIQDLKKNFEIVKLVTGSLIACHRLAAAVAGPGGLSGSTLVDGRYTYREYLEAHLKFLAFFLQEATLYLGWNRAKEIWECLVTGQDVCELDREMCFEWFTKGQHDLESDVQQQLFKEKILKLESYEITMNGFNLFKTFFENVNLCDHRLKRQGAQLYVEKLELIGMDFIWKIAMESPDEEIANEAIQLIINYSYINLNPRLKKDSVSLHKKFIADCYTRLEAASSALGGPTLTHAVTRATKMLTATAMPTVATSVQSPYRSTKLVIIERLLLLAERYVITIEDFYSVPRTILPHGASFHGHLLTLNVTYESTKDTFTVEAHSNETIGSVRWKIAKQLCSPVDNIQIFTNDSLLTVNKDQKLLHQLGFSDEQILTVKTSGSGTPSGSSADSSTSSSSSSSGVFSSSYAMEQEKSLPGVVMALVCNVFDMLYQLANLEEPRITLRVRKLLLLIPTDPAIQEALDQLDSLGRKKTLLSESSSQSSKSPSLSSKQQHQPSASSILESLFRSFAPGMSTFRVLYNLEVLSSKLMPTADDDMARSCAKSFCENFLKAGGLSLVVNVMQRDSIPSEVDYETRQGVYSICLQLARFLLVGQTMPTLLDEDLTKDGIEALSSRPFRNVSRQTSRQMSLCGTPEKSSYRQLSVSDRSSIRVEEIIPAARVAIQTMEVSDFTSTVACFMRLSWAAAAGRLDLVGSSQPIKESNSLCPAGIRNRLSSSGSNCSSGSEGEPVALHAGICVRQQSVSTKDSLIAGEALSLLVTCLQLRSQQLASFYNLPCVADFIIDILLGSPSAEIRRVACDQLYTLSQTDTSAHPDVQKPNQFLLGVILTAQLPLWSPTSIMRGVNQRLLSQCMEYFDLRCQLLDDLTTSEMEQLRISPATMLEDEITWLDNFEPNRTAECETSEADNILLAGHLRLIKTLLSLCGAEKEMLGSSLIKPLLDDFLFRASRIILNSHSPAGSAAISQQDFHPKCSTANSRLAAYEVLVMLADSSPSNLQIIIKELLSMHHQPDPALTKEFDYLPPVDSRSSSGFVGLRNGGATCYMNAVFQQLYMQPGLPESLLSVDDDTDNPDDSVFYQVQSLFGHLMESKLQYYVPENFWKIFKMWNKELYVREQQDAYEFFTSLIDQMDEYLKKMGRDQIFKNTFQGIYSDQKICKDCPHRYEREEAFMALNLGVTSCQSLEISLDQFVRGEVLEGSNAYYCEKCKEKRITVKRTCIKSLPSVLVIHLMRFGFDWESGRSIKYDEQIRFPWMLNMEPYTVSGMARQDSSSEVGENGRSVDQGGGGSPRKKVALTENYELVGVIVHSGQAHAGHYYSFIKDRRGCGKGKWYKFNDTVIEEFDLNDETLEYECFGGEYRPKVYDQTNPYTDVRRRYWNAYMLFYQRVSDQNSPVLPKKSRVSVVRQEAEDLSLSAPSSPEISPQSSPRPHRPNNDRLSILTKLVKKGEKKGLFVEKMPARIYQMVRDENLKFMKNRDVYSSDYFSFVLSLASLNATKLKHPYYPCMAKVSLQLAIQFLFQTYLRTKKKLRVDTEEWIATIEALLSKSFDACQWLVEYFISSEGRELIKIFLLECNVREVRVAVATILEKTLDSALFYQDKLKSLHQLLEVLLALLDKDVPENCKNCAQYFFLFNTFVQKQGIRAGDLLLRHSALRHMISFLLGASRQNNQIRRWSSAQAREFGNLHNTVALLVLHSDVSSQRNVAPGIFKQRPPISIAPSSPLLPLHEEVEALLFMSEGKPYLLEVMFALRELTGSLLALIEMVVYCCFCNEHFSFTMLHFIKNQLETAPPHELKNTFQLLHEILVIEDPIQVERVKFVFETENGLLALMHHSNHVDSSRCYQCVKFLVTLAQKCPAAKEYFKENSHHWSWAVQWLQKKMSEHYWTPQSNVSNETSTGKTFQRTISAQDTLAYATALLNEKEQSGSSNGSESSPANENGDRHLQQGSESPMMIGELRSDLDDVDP

COc1cccc(CN(C)C(=O)CCl)c1
inactive: [1] -0.352 | [2] -0.426 | [3] -0.497 | [4] -0.669 | [5] -0.772
